# The campaign covered roughly 310,000 compounds. About 14,000 (4.5%) showed an effect of 50% or more. The effect is printed as a negative number. The sample as a whole holds a higher share of strong results than the screen did.
# Target: human ether-à-go-go-related gene (hERG) potassium channel (human, UniProt Q12809)
# Assay: primary screen, population patch clamp on CHO cells stably expressing hERG; higher = less effect of the substance
# 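Also: peak tail current of the secondary pulse compared with the same well before compound.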
# Sequence of human ether-à-go-go-related gene (hERG) potassium channel (Q12809 whole entry, looked up): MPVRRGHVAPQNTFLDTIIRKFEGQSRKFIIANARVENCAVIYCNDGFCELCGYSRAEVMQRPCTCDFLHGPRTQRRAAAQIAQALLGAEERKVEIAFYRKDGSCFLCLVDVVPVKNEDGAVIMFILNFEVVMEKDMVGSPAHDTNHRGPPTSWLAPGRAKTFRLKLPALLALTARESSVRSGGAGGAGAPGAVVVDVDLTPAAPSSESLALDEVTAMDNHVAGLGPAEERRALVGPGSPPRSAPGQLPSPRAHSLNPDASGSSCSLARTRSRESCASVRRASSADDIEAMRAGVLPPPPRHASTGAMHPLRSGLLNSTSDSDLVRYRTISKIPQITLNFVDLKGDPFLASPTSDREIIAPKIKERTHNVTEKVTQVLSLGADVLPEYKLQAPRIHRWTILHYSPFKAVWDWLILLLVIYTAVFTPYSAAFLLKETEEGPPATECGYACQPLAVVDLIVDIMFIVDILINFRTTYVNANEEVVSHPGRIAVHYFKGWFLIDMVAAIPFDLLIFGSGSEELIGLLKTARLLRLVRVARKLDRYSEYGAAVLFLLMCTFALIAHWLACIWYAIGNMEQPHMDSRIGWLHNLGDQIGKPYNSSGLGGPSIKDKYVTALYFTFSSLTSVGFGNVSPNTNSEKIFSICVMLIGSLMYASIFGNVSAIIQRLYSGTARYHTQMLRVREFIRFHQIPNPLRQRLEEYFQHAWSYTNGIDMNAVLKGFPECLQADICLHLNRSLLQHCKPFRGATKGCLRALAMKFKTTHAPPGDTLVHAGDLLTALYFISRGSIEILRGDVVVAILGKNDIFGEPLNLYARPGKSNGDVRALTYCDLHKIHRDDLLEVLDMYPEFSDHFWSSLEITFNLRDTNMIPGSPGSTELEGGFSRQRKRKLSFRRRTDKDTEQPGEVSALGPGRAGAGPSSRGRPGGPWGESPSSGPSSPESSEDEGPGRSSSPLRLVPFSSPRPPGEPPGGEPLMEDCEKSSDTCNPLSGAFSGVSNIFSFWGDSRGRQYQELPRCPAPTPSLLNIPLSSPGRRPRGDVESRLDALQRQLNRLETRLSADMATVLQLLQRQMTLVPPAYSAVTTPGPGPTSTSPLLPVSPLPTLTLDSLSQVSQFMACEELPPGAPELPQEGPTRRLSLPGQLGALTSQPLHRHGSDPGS
row,Compound,"hERG current change (%, negative = inhibition) at 10uM"
1,Cc1ccc(C2(c3noc(CN4CCOCC4)n3)CCCC2)cc1,17.3%
2,S=C(NCc1ccco1)N1CCN(Cc2ccc(Cl)cc2Cl)CC1,-36.3%
3,COCCN(C(=O)c1ccccc1F)c1nc(-c2ccc(OC)cc2)cs1,16.7%
4,CC(C)n1c(=O)c(C=Nc2ccc(F)cc2)c(O)n(Cc2ccco2)c1=O,-19.7%
5,O=C(c1cc(C2CC2)nn1-c1ccccc1)N1CCN(Cc2c(F)cccc2Cl)CC1,-36.6%
6,CCOC(=O)C1(CCCc2ccccc2)CCN(C(=O)c2ccoc2)CC1,-54.3%
7,Cl.OC(COCc1ccc2c(c1)OCO2)CN1CCN(Cc2ccccc2)CC1 (centres unmarked),-33.1%
8,O=[N+]([O-])c1cc(-c2nnc(N3CCOCC3)c3ccccc23)ccc1N1CCOCC1,-40.3%
9,CC1CN(C(=O)CCC(=O)NCCCN2CCC(Cc3ccccc3)CC2)c2cc(Cl)ccc2O1 (centres unmarked),-72.7%
10,O=C(NCc1cccs1)c1noc2c1CCCC2,-2.52%
11,CN=c1scc(-c2ccccc2F)n1/N=C(\C)c1cccnc1,-28.9%
12,O=C(C#Cc1ccccc1)NCc1ccccc1F,-2.39%
13,O=C(O)c1cnc(-c2ccccc2)nc1Sc1ccccc1,14.2%
14,Cc1noc(C)c1COC(=O)CN(C)S(=O)(=O)c1ccc(Cl)cc1,-14.4%
15,O=C(/C=C/c1cccc([N+](=O)[O-])c1)NCc1cccnc1,-14%
16,O=C1CCCc2ccccc2N1Cc1cccc(Cl)c1,-16.3%
17,CCNC(=O)N(CCOC)CC1CCCN(C2Cc3ccccc3C2)C1 (centres unmarked),-22.9%
18,CN(C)C(=C(C#N)C#N)N1CCN(c2ccc(Cl)cc2)CC1,-48.3%
19,O=C(COc1ccccc1)N1CCN(c2ncccn2)CC1,10.5%

row,Compound,"hERG current change (%, negative = inhibition) at 10uM"
1,Cc1sc2ncn(CC(=O)NCCCC(=O)N3CCN(c4ncccn4)CC3)c(=O)c2c1C,7.64%
2,O=C(CCN1C(=O)COc2ccccc21)NCCN1CCN(c2ccccc2F)CC1,-33.5%
3,O=C(CSc1nc2ccccc2c(=O)[nH]1)N1CCN(c2ccccc2F)CC1,9.44%
4,O=C(NCCCN1CCC(Cc2ccccc2)CC1)c1ccc2nc(N3CCOCC3)sc2c1,-66.2%
5,O=C(NCCc1ccccc1F)C1CCC(=O)N(Cc2ccc(Cl)cc2)C1 (centres unmarked),-32.5%
6,COc1ccc(CCNC(=O)[C@@H](NC(=O)N2CCn3c2nc2ccccc23)C(C)C)cc1OC,-14.3%
7,COc1ccc(NC(=O)Cn2nnc(C(=O)NCc3cccs3)c2N)cc1,13.9%
8,O=C1Nc2cc(C(=O)NCC3CCCO3)ccc2S/C1=C/c1ccccc1F (centres unmarked),-4.84%
9,Cn1c(N)c(C(=O)COC(=O)CCC2CCCC2)c(=O)n(C)c1=O,-43.3%
10,O=C(CSC1CS(=O)(=O)c2cc([N+](=O)[O-])ccc21)NNC(=O)c1ccc(Cl)cc1 (centres unmarked),-74%
11,Cc1nc2ccc(NC(=O)c3cccs3)cc2c(=O)n1Cc1ccc(Cl)cc1,9.84%
12,O=C(Cn1nnc(-c2ccc(Cl)cc2)n1)N1CCN(C(=O)c2ccco2)CC1,-65%
13,COc1ccc(CN2CCN(S(=O)(=O)c3ccc(NC(C)=O)cc3)CC2)cc1.O=C(O)C(=O)O,-29.4%
14,Cc1ccc2c(c1)N(C(=O)CCC(=O)N1CCN(c3ccccn3)CC1)CC(C)O2 (centres unmarked),-46.1%
15,CCC(c1nnnn1Cc1cccs1)N1CCN(c2nc3ccccc3s2)CC1 (centres unmarked),-56.1%
16,CCc1ccc2nc(N(CCCN(C)C)C(=O)c3ccc(S(=O)(=O)N4CCc5ccccc5C4)cc3)sc2c1.Cl,-7.91%
17,CC(C)(C)OC(=O)N1CCC(c2cc(=O)n3[nH]cc(C(=O)Nc4ccc(F)c(Cl)c4)c3n2)CC1,6.92%
18,O=C1C2C3C=CC(C3)C2C(=O)N1c1ccc(-c2nc3ccccc3c(=O)o2)cc1 (centres unmarked),19.6%
19,O=[N+]([O-])c1ccccc1S(=O)(=O)N1CCN(C2CCN(Cc3ccccc3)CC2)CC1,-51.9%

row,Compound,"hERG current change (%, negative = inhibition) at 10uM"
1,CC1CN(C2=Nc3cccc4cccc2c34)CC(C)O1 (centres unmarked),-47.6%
2,COc1cccc(C2C(C#N)=C(N)Oc3cc(C)[nH]c(=O)c32)c1OC (centres unmarked),-10.4%
3,Cn1c(=O)[nH]c(=O)c2c1nc(CN1CCOCC1)n2Cc1ccccc1,-15.7%
4,CC(C)Cn1c(N)c(C(=O)COC(=O)c2ccc(O)cc2O)c(=O)n(C)c1=O,8.34%
5,COc1ccc(C(=O)NCC(=O)OC2CCCCC2=O)cc1 (centres unmarked),-13.5%
6,COc1ccccc1CNC(=O)COC(=O)c1ccc(C)s1,3.82%
7,CCOc1ccc(NC(=O)CSc2nnc(CCNC(=O)c3ccc(OC)cc3)n2CC)cc1,-26.7%
8,COc1cc(CNCCO)cc(Br)c1OCc1ccccc1.Cl,-25.4%
9,Nc1cc(C(=O)N/N=C/c2cccc([N+](=O)[O-])c2)n[nH]c1=O,7.18%
10,O=C(c1cc(Cl)ccc1[N+](=O)[O-])n1cnc2ccccc21,-11.9%
11,C/C(=N\O)C1(C)N(O)C(C)(C)C(c2ccco2)=[N+]1[O-] (centres unmarked),22.2%
12,O=C(C1CC(=O)N(c2ccccc2)C1)N1CCN(c2ccccc2)CC1 (centres unmarked),-29%
13,CC1CCN(CC(=O)Nc2cccc(C(=O)Nc3cccc(C(F)(F)F)c3)c2)CC1,-37.3%
14,COc1cc(C(NC=O)C(=O)Nc2c(C)cccc2C)ccc1O (centres unmarked),15.1%
15,O=C(c1cc(Cl)nc2ccccc12)N1CCN(Cc2ccc3c(c2)OCO3)CC1,-37.9%
16,O=C(COC(=O)CNC(=O)c1ccc(Cl)cc1)Nc1ncc(C(F)(F)F)cc1Cl,-31.8%
17,COc1ccccc1NC(=O)COc1cc(Br)c(CNCCCN2CCOCC2)cc1OC,-54.6%
18,Cc1ccc(CC(=O)N2CC(C)OC(C)C2)cc1 (centres unmarked),9.85%

# — publication PMC4336329 (PLoS ONE, 2015)
